According to PubChem BioAssay (NCATS):
Where “and” joins values, the source holds several entries; their conditions need not be identical. Equal entries are not always repeated. Inconclusive results are not listed. Calls of active or inactive are those of the source. Unless noted, the call rests on the fitted dose curve; in most records, active means well fitted curve in the direction sought with a large enough effect; inconclusive means small, poorly fitted or top-dose-only effect, or another doubt; inactive means no such curve, though single readings can be large; an effect the other way counts as inactive or inconclusive.

Tests used:
[1] = Vero cells viability qHTS for Zika virus inhibitors (AID 1347167); further: on the % scale 0 is the no-effect control and ±100 the full control effect
Outline: (§1)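 Counter-screen for cytotoxicity of hits from NS2B-NS3 protease qHTS. Overnight-attached cells (2.5 x 10^5 cells/mL, DMEM/4% FBS) were dosed in titration, incubated 24 to 48 hours, then assayed by CellTiter Glo.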

[2] = HepG2 cells viability qHTS for Zika virus inhibitors (AID 1347168); further: on the % scale 0 is the no-effect control and ±100 the full control effect
Outline: as §1

[3] = Tertiary RLuc qRT-PCR qHTS assay for Zika virus inhibitors (AID 1347169); further: nearly all actives have a fitted effect of over 55% in size; further: potency means the concentration at half of the fitted maximal effect
Outline: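 Orthogonal cell-based infection assay using recombinant ZIKV-RLuc (Cambodian) in Vero cells; compound added prior to virus at MOI 1-2. Incubation lasts 48-72 hrs at 37 degrees C before live-cell Renilla substrate is added and luminescence measured.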

[4] = qHTS to identify inhibitors of the type 1 interferon - major histocompatibility complex class I in skeletal muscle: primary screen against the NCATS Pharmaceutical Collection (AID 1347407);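 further: luminescence of HiBiT knocked into endogenous HLA-B as interferon-induced MHC class I level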; further: potency means the concentration at half of the fitted maximal effect
Outline: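 Cells were seeded with 4 ng/ml IFN-beta, incubated 1 h, then dosed with compounds over eight 1:5 steps up to 46 uM final. After 24 h at 37 C, HiBiT lytic reagent was added and luminescence read after 10 min lysis in the dark.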

[5] = target: Protein phosphatase 1D (Homo sapiens) (UniProt O15297); assay: RapidFire Mass Spectrometry qHTS Assay for Modulators of WT P53-Induced Phosphatase 1 (WIP1) (AID 1347424);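 further: amount of dephosphorylated VEPPL-S-QETFS peptide product formed by WIP1; series mostly up to about 63 µM; plate controls were DMSO wells for no effect and GSK830371 inhibitor control at 10 µM for full effect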
Protein phosphatase 1D (Homo sapiens), sequence (O15297 whole entry, looked up): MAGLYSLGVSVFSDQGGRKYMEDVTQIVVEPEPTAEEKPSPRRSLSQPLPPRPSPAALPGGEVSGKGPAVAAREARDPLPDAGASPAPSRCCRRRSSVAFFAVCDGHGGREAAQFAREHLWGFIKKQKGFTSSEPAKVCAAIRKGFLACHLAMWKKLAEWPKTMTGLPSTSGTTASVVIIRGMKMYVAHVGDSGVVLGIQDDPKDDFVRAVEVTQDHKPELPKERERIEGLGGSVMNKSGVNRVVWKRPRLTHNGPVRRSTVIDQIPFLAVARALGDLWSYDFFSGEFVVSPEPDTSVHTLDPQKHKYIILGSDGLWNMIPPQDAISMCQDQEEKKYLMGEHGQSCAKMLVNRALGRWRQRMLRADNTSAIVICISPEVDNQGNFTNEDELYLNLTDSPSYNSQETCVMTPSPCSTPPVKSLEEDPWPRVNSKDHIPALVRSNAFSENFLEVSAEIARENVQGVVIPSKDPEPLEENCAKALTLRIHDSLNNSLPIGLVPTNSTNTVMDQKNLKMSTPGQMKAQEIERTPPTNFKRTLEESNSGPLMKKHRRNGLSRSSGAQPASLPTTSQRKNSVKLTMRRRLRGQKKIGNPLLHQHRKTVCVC
Outline: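 WIP1 (10 nM final) was preincubated 1 h at room temperature with compounds in Tris-HCl pH 7.5, 30 mM MgCl2, TCEP, EGTA, BSA; 2 uM VEPPL-pS-QETFS phosphopeptide was added for 5 min, quenched with formic acid, and dephosphorylated product quantified by RapidFire MS.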

[6] = target: Protein phosphatase 1D (Homo sapiens) (UniProt O15297); assay: Rhodamine-PBP qHTS Assay for Modulators of WT P53-Induced Phosphatase 1 (WIP1) (AID 1347425); further: % of control where 0% means no effect
Outline: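 WIP1 (5 nM final) was preincubated with compound for 1 hour at room temperature. It then dephosphorylated 10 uM VEPPL-pS-QETFS peptide in Tris-HCl pH 7.5 with 30 mM MgCl2. Released Pi was detected by 10 uM Rh-PBP fluorescence (ex 525/em 598 nm) read at 1-min intervals for 11 min, as delta f1 - f0.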

[7] = target: Calcium and integrin-binding protein 1 (Homo sapiens) (UniProt Q99828); assay: Primary qHTS for Identification of Calcium Integrin Binding Protein 1 (CIB1) Competitor (AID 1508620); further: potency means the concentration at half of the fitted maximal effect
Calcium and integrin-binding protein 1 (Homo sapiens), sequence (Q99828 whole entry, looked up): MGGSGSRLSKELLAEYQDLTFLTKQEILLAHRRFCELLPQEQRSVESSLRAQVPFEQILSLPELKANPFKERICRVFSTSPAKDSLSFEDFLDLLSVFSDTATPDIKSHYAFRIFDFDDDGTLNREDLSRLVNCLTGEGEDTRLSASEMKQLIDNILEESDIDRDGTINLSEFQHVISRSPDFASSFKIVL
Outline: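 Fluorescence polarization competition: CIB1-GST (1 uM final) preincubated with compound 15 min at room temperature, then FITC-labeled alphaIIb peptide (100 nM final) added for another 15 min. Polarization read at Ex 480/Em 540.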

[8] = Primary qHTS for inhibitors of La Crosse Virus (LACV) - induced cell death in SH-SY5Y cells (AID 1508616);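 further: top concentration of the series differs between compounds; 0% = infected DMSO wells and 100% = uninfected DMSO wells; higher means more rescue of cells from virus-induced death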
Outline: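 Readout was luminescence from ATPLite 1step added after a 6-day LACV infection (0.01 MOI) of SH-SY5Y cells that had received pin-transferred compound 24 hr after seeding.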

[9] = A High-Content qHTS Against Drug Library for the Identification of Small Molecules that Inhibit DYT1 Early Onset Primary Dystonia-Associated Cell Pathology (AID 1645839; calls by dose curve; further: series mostly up to about 46 µM)
Outline: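 Readout: %pathology, the punctate EGFP-TorsinA distribution from imaging, as the primary channel and cell count as the toxicity counterscreen. HEK293 Flp-In cells expressing delE TorsinA were induced with tetracycline and treated with compound for 48 h.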

[10] = qHTS to identify inhibitors of the type 1 interferon - major histocompatibility complex class I in skeletal muscle: primary screen against the NCATS Mechanism Interrogation Plate v5.0 (MIPE) Libary (AID 1347411);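 further: plate controls were vehicle for no effect and reference inhibitor for full effect; nearly all actives have a fitted effect of over 65% in size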
Outline: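 Cells were genome-edited human myoblasts carrying a HiBit tag on endogenous HLA-B. They were treated with IFN-beta (4.0 ng/ml) and titrated compounds (top 46 uM) for 24 hrs before lytic HiBiT detection.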

[11] = Primary qHTS for small molecule stabilizers of the endoplasmic reticulum resident proteome: Secreted ER Calcium Modulated Protein (SERCaMP) assay (AID 1508630); further: on the % scale 0 is the no-effect control and ±100 the full control effect
Outline: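 GLuc-SERCaMP-expressing SH-SY5Y cells, pretreated 16 h with compound, are challenged with thapsigargin to empty ER calcium stores; after 4 h, coelenterazine is added directly to the medium and luminescence is imaged.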

[12] = target: Calcium and integrin-binding protein 1 (Homo sapiens) (UniProt Q99828); assay: Confirmatory qHTS for Identification of Calcium Integrin Binding Protein 1 (CIB1) Competitor (AID 1508617); further: on the % scale 0 is the no-effect control and ±100 the full control effect; nearly all actives have a fitted effect of over 65% in size
Outline: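 FP competition: CIB1-GST (1 uM final) in 5 mM HEPES pH 7.4, 125 mM NaCl, 5 mM CaCl2, 0.01% Tween20 preincubated 15 min RT with compounds (up to 114 uM), then FITC-alphaIIb peptide (100 nM), 15 min RT; Ex 480/Em 540.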

[13] = Counterscreen qHTS for small molecule stabilizers of the endoplasmic reticulum resident proteome: GLuc-NoTag assay (AID 1508627);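 further: SH-SY5Y cells given compound then 100 nM thapsigargin to empty ER calcium; series mostly up to about 76 µM; 0% = thapsigargin alone and -100% = DMSO vehicle control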
Outline: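 SH-SY5Y cells stably expressing constitutively secreted GLuc (no SERCaMP tag) were pre-incubated 5 h, treated with compound for 19 h, then 100 nM thapsigargin for 4 h at 37C; medium GLuc read by coelenterazine luminescence.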

[14] = Confirmatory qHTS for small molecule stabilizers of the endoplasmic reticulum resident proteome: Secreted ER Calcium Modulated Protein (SERCaMP) assay (AID 1508628); further: nearly all actives have a fitted effect of over 40% in size; further: potency means the concentration at half of the fitted maximal effect
Outline: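 We seeded SH-SY5Y-GLuc-SERCaMP cells, added compounds (three concentrations in the primary run, eleven up to 76.6 uM in confirmation), incubated 16 h, depleted ER calcium with thapsigargin, and read luciferase 4 h later.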

[15] = Cell Viability qHTS for small molecule stabilizers of the endoplasmic reticulum resident proteome (AID 1508629); settings: cell viability counter-screen, 100 nM thapsigargin for final 4 h;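 further: human SH-SY5Y neuroblastoma cells carrying the GLuc-SERCaMP reporter; compound exposure about 46 h in total before the viability read; on the % scale 0 is the no-effect control and ±100 the full control effect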

C[C@H]1O[C@@H](O[C@H]2CC[C@@]3(C)[C@H](CC[C@@H]4[C@@H]3C[C@@H](O)[C@]3(C)[C@@H](C5=CC(=O)OC5)CC[C@]43O)C2)C[C@H](O)[C@@H]1O[C@H]1C[C@H](O)[C@H](O[C@H]2C[C@H](O)[C@H](O[C@@H]3O[C@H](CO)[C@@H](O)[C@H](O)[C@H]3O)[C@@H](C)O2)[C@@H](C)O1
inactive: outcome [1] | Potency [2] | Potency [5] | outcome [6] | Potency [7]
active: Potency [3] 415 nM | Potency [4] 528 nM

CC1(COc2ccc(CC3SC(=O)NC3=O)cc2)CCCCC1 (stereo not drawn)
inactive: outcome [1] | Potency [2] | Potency [4] | outcome [8] | Potency [7]

C=C[C@H]1CN2CC[C@H]1C[C@H]2[C@H](O)c1ccnc2ccc(OC)cc12
inactive: Potency [3] | Potency [5] | outcome [6] | outcome [8] | Potency [9]

C#C[C@]1(O)CC[C@H]2[C@@H]3[C@H](C)CC4=C(CCC(=O)C4)[C@H]3CC[C@@]21C
inactive: Potency [4] | Potency [10] | outcome [6] | outcome [8] | Potency [7] | Potency [11] | Potency [9]

O=C(O)C(Cc1cc(I)c(O)c(I)c1)c1ccccc1 (stereo not drawn)
inactive: activity change, negative = inhibition [3] -2.94% [at 1.74 µM] | Potency [4] | outcome [6] | outcome [8] | Potency [7] | Potency [11]

CCOC(=O)[C@H](CCc1ccccc1)N[C@@H](C)C(=O)N1[C@H](C(=O)O)C[C@@H]2CCC[C@@H]21
inactive: Potency [4] | Potency [10] | Potency [5] | outcome [6] | outcome [8] | Potency [7] | Potency [11] | Potency [9]

O=c1[nH]c(=O)n([C@H]2C[C@H](O)[C@@H](CO)O2)cc1F
inactive: Potency [4] | Potency [10] | Potency [5] | outcome [6] | Potency [7]

COc1cc([C@H]2Oc3cc([C@H]4Oc5cc(O)cc(O)c5C(=O)[C@@H]4O)ccc3O[C@@H]2CO)ccc1O
inactive: Potency [4] | Potency [10] | Potency [5] | outcome [6] | outcome [8] | Potency [12] | Potency [11]
active: Potency [7] 35500 nM

CCCCCCCC/C=C\CCCCCCCCN
inactive: Potency [4] | Potency [5] | outcome [6] | outcome [8] | Potency [7] | Potency [11]

Cc1cc(CC(=O)O)c(C)n1-c1ccc(Cl)cc1
inactive: Potency [4] | Potency [5] | outcome [6] | outcome [8] | Potency [7]

CN1CCC(OC(c2ccccc2)c2ccccc2)CC1
inactive: Potency [4] | Potency [5] | outcome [6] | outcome [8] | Potency [7] | Potency [13] | Potency [14] | max response [15] 7.61%

CN(CCCN1c2ccccc2CCc2ccccc21)CC(=O)c1ccc(Cl)cc1
inactive: Potency [4] | Potency [5] | outcome [6] | outcome [8] | Potency [7] | Potency [13] | max response [15] 24.4%
active: Potency [14] 31.6 µM and 39.8 µM

CCc1cc(Cl)c(OC)c(C(=O)NC[C@@H]2CCCN2CC)c1O
inactive: Potency [4] | Potency [5] | outcome [6] | outcome [8] | Potency [7] | Potency [11]

CCOC(=O)C(C#N)=C(c1ccccc1)c1ccccc1
inactive: Potency [4] | Potency [5] | outcome [6] | outcome [8] | Potency [7] | Potency [11]

Oc1ccccc1C=NCc1ccccc1
inactive: Potency [4] | Potency [5] | outcome [6] | outcome [8] | Potency [7]

O=C(NC1CCN(CCc2c[nH]c3ccccc23)CC1)c1ccccc1
inactive: Potency [4] | Potency [5] | outcome [6] | outcome [8] | Potency [7]

Nc1ccc(S(=O)(=O)NCc2ccccc2)cc1
inactive: Potency [4] | Potency [5] | outcome [6] | outcome [8] | Potency [7] | Potency [11]

N/C(=N\N=C\c1ccc(Cl)cc1)N/N=C/c1ccc(Cl)cc1
inactive: Potency [4] | Potency [5] | outcome [6] | outcome [8] | Potency [7] | Potency [11]

NCCNC(=O)c1ccc(Cl)cn1
inactive: Potency [4] | Potency [5] | outcome [6] | outcome [8] | Potency [7] | Potency [11]

C/C=C/C=N/NC(=O)c1ccncc1
inactive: Potency [4] | Potency [5] | outcome [6] | outcome [8] | Potency [7] | Potency [11] | Potency [9]

COP(=O)(OC)OC(c1ccc(Cl)cc1)P(=O)(OC)OC (stereo not drawn)
inactive: Potency [4] | Potency [5] | outcome [6] | outcome [8] | Potency [7] | Potency [11]

C[C@@H](O)[C@H]1C(=O)N2C(C(=O)O)=C(S[C@@H]3CN[C@H](CNS(N)(=O)=O)C3)[C@H](C)[C@H]12
inactive: Potency [4] | Potency [5] | outcome [6] | outcome [8] | Potency [7] | Potency [11] | Potency [9]

O=C(CCN1CCN2CCCC2C1)N1c2ccccc2Sc2ccc(Cl)cc21 (stereo not drawn)
inactive: Potency [4] | Potency [5] | outcome [6] | outcome [8] | Potency [7]

CCCCC(CC)COC(=O)c1ccc(N(C)C)cc1 (stereo not drawn)
inactive: Potency [4] | Potency [5] | outcome [6] | outcome [8] | Potency [7] | Potency [11]

CCOCCn1c(N2CCCN(C)CC2)nc2ccccc21
inactive: Potency [4] | Potency [5] | outcome [6] | outcome [8] | Potency [7] | Potency [11]

CCOc1cc(OCC)c(C(=O)CCC(=O)O)cc1OCC
inactive: Potency [4] | Potency [5] | outcome [6] | outcome [8] | Potency [7] | Potency [13] | Potency [14] | max response [15] 24.8% | Potency [9]

CCCCCCCCNC(C)C(O)c1ccc(SC(C)C)cc1 (stereo not drawn)
inactive: Potency [4] | Potency [5] | outcome [6] | outcome [8] | Potency [7] | Potency [11]

NC(=O)c1ccccc1O
inactive: Potency [4] | Potency [5] | outcome [6] | outcome [8] | Potency [7] | Potency [11]

COc1ccccc1N1CCN(CCCCNC(=O)c2ccc(-c3ccc(C(C)=O)cc3)cc2)CC1
inactive: Potency [4] | Potency [5] | outcome [6] | outcome [8] | Potency [7] | Potency [11] | Potency [9]
